From PubChem BioAssay (NCATS)
Inconclusive results are not listed. Calls follow the shape of the dose curve; as a rule, active = well fitted inhibition curve with a large enough effect; inconclusive = small, poorly fitted or top-dose-only effect, or effect the other way; inactive = flat fitted curve, though single readings scatter.

Experiment: qHTS for Inhibitors of Plasmodium falciparum (CP250) proliferation (AID 504320);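 also: plate controls were DMSO vehicle for no effect and 0.29 µM artemisinin control for full effect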
Settings: P. falciparum CP250 in erythrocytes, SYBR Green DNA, 72 h; series mostly up to 6.7 µM; activity change, negative = inhibition: at the top concentration
Method in brief: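 Erythrocytes infected with P. falciparum line (0.3% parasitemia, 2.5% hematocrit final) incubated with compounds 72 h at 37 °C, 5% CO2; SYBR Green lysis buffer added, fluorescence read next day. Normalized to 0.29 uM artemisinin and DMSO.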

Activity change, negative = inhibition, inactive:
COC(=O)C1=C(C)N(Cc2ccco2)C(=O)N[C@@H]1c1ccco1 0.487%
COc1cccc([C@@H]2Oc3ccc(Br)cc3C(=O)[C@@H]2OC(=O)Nc2cc(OC)c(OC)c(OC)c2)c1 -2.11%
CCN1C(=O)[C@@H]2[C@H]3[C@H](O)[C@H](O)CC(=NO[C@@H](C)c4cc(-c5c(C)cc(C)cc5C)no4)[C@@H]3CC[C@H]2C1=O 6.67%
COC(=O)C1(C(=O)OC)CC(CO)C(=O)[C@@H]1c1ccccc1 (stereo partly drawn) -3.08%
COC/C=C/C1=CC2=CC(=O)C(C)(OC(=O)c3cnc4ccccc4n3)C(=O)C2=CN1C1CCCC1 (stereo not drawn) 3.71%
COC(=O)C1=C(C(=O)OC)[C@@H]2Nc3ccccc3[C@@]23C[C@@H](C(=O)OC)N(C(=O)c2ccc(Br)cc2)C3=N1 2.9%
CCCCC1=CC2=C(c3ccco3)C(=O)C(C)(OC(=O)c3ccc(OC)cc3)C(=O)C2=CN1CCc1c[nH]c2ccccc12 (stereo not drawn) 5.35%
C[C@@H]1C[C@](C)(C(=O)c2ccc3ccccc3c2)C=C1c1ccc2ccccc2c1 -3.33%
CCN1C(=O)N(C)[C@@H](c2ccccc2)C(C(=O)OC)=C1C 3.33%
COc1ccc2c(c1)O[C@@H](c1cccc(C(F)(F)F)c1)[C@H](OC(=O)N[C@H]1CCCc3ccccc31)C2=O -20.3%
COC(=O)CCC(=O)OC1(C)C(=O)C2=CN(CCCCO)C(c3ccc(OC)cc3)=CC2=C(Br)C1=O (stereo not drawn) -1.12%
CCN1C(=O)N[C@@H](c2cccs2)C(C(=O)OC)=C1C 4.44%
CCCCC1=CC2=CC(=O)C(C)(OC(=O)CC)C(=O)C2=CN1CCc1c[nH]c2ccccc12 (stereo not drawn) -0.824%
CCN1C(=O)N[C@@H](c2cccc(F)c2)C(C(C)=O)=C1C 0.0952%
CC#CCN1c2ccccc2[C@]23C[C@@H](C(=O)OC)N(C(=O)c4ccco4)C2=NC(C(=O)OC)=C(C(=O)OC)[C@H]13 -0.801%
CCCNC(=O)N1C2=NC(C(=O)OC)=C(C(=O)OC)[C@@H]3Nc4ccccc4[C@]23C[C@H]1C(=O)OC -0.0723%
CC(=O)C1=C(C)N(Cc2ccccc2)C(=O)N[C@H]1c1ccco1 12.6%
COC/C=C/C1=CC2=CC(=O)C(C)(OC(=O)c3cnc4ccccc4n3)C(=O)C2=CN1Cc1ccc2c(c1)OCO2 (stereo not drawn) 2.69%
COc1cccc([C@@H]2Oc3ccc(Br)cc3[C@H](O)[C@@H]2O)c1 0.062%
COC(=O)c1ccccc1S(=O)(=O)N1CCc2nc(COc3ccccc3)c3c(c2C1)CO[C@@H](C)C3 1.22%
CCOC(=O)OC[C@H]1O[C@H](c2ccccc2)C=C[C@H]1OC(=O)OCC 0.676%
O=C(NS(=O)(=O)c1ccc(F)cc1)O[C@@H]1C(=O)c2cc(Br)ccc2O[C@H]1c1ccc2c(c1)OCO2 -0.403%
CCOC(=O)[C@@]1([C@@H](NC(=O)OC)c2cccc(F)c2)CCCC1=O -0.498%
CCOC(=O)CN1C(=O)N[C@@H](c2cccc(C(F)(F)F)c2)[C@H](C(=O)OC)[C@H]1C 1.2%
CC=Cc1cc2ccccc2c2c(C(=O)OC)c(C(=O)OC)c(C(=O)OC)n12 4.29%
CCCCC1=CC2=CC(=O)C(C)(OC(=O)CC)C(=O)C2=CN1c1ccccc1 (stereo not drawn) -3.9%
COC/C=C/C1=CC2=CC(=O)C(C)(OC(=O)c3cnc4ccccc4n3)C(=O)C2=CN1CCOC (stereo not drawn) 2.41%
COC(=O)[C@@]1(C=C2c3ccc(F)cc3[C@@H](OC)[C@@H]2C)[C@@H]2CC=C[C@@H]21 -3.35%
COC(=O)[C@H]1[C@@H](C)N(Cc2ccccc2)C(=O)N[C@H]1c1cccc(C(F)(F)F)c1 0.354%
CCCCc1nc2c(c3c1C[C@H](C)OC3)CN(S(=O)(=O)c1ccc3c(c1)OCCN3C)CC2 4.76%
COC(=O)[C@H]1[C@H](CCc2ccccc2)NC(=O)N(Cc2ccccc2)[C@@H]1C -1.88%
CCOC(=O)CN1C(=O)N[C@@H](c2ccccc2)[C@@H](C(=O)OC)[C@H]1C 4.78%
COC/C=C/C1=CC2=CC(=O)C(C)(OC(=O)c3cnc4ccccc4n3)C(=O)C2=CN1Cc1ccco1 (stereo not drawn) -0.49%
